Measured values taken from PubChem BioAssay AID624252 (National Center for Advancing Translational Sciences (NCATS), 2012).
The list shows a part of the results. Results filed as inconclusive are left out. Activity calls are given as the source filed them. Calls follow the shape of the dose curve; as a rule, active = well fitted cell-killing curve with a large enough effect; inconclusive = small, poorly fitted or top-dose-only effect; inactive = flat fitted curve, though single readings scatter.

assay: qHTS screen for small molecules that inhibit ELG1-dependent DNA repair: Hit Confirmation with Unstimulated Viability Assay; details: cell viability counter-screen, luminescence;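 also: compound exposure lasted 16 hours before reading; nearly all actives have a fitted effect of over 55% in size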
Excerpt: Cancer cells divide rapidly compared to normal cells in the body. During cell division, cancer cells need to duplicate their genome by DNA replication. The failure of genome duplication leads to cancer cells' death. Therefore, inhibitors of DNA replication could specifically kill cancer cells. Based on this concept, many chemotherapeutic agents were developed and have been used to treat cancer patients. However, there are a limited number of agents available in the clinical setting, and some of those that do exist have low efficacy and severe side effects. Therefore, if we can find the compounds that effectively block DNA replication either by directly damaging DNA or by inhibiting other cellular mechanisms, the options for cancer treatment will be broadened. With this in mind, we developed a quantitative high-throughput ELG1-luciferase reporter gene assay. Small molecules that specifically block ELG1 function in response to DNA damage can be identified by monitoring the suppression of luciferase activity. Since ELG1 defines a pathway for repairing DNA damage, agents blocking ELG1 function can be used to sensitize cancer cells to chemotherapeutic agents whose mechanism of action involves the induction of DNA damage.
NIH Molecular Libraries Probe Production Network [MLPCN]
NIH Chemical Genomics Center [NCGC]
Assay Provider: Kyungjae Myung, NHGRI, NIH
For genotoxicity screening, 2,000 cells in 4 uL/well were dispensed into white, solid-bottom 1536-well plates using a solenoid-based dispenser. 23 nL compound or DMSO vehicle were added by a pin tool, the plates were incubated 16 hr at 37 °C and 5% CO2. 5 ul ONE-Glo (Promega) was then added to each plate and following a 30 min incubation at room temperature, luciferase activity was quantified on a ViewLux CCD-based plate reader.
Potency is read from the fitted curve at half-maximal effect.

| Compound | Potency |
| --- | --- |
| C[C@@]12CC[C@H]3[C@@H](CC[C@]4(O)C[C@H](O)CC[C@@]34C=O)[C@]1(O)CC[C@@H]2C1=CC(=O)OC1 | 425 nM (active) |
| COC1CC(OC2CC[C@@]3(C=O)C4CC[C@]5(C)C(C6=CC(=O)OC6)CC[C@@]5(O)C4CC[C@]3(O)C2)OC(C)C1O (stereo partly drawn) | 199 nM (active) |
| CC(=O)[O][Sn]([c]1ccccc1)([c]1ccccc1)[c]1ccccc1 | 1410 nM (active) |
